Screening data: PubChem, National Center for Advancing Translational Sciences (NCATS)
Rows were chosen to be rich in hits. Some 2.6% of all compounds tested hit in one or more screens of this group.
Prx2 Sm inh: Schistosoma Mansoni Peroxiredoxins (Prx2); Potency, µM; Schistosoma mansoni peroxiredoxin 2 (Prx2); S. mansoni Prx2 activity coupled to TGR/GSH (TGR is thioredoxin glutathione reductase), NADPH fluorescence loss, qHTS; hit rate 0.07% among 65,000
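Activity is read as the drop in NADPH fluorescence (365/450 nm), recorded every 30 sec for 8 min after H2O2 addition. Prx2 is coupled to TGR-driven NADPH oxidation through glutathione, in phosphate buffer pH 7.4.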
AmpC det inh: Promiscuous and Specific Inhibitors of AmpC Beta-Lactamase (assay with detergent). hit rate 0.09% among 71,000. AID 584, 2007. purified AmpC, nitrocefin hydrolysis with detergent. Potency, µM (top dose mostly 28.7 µM), without a hit: at the highest dose activity change, negative = inhibition. P00811; active = well fitted curve in the direction sought with a large enough effect; inconclusive = small, poorly fitted or top-dose-only effect; also: % is scaled to controls: 0 for no effect and ±100 for the full control effect
Target sequence (P00811 whole entry, looked up): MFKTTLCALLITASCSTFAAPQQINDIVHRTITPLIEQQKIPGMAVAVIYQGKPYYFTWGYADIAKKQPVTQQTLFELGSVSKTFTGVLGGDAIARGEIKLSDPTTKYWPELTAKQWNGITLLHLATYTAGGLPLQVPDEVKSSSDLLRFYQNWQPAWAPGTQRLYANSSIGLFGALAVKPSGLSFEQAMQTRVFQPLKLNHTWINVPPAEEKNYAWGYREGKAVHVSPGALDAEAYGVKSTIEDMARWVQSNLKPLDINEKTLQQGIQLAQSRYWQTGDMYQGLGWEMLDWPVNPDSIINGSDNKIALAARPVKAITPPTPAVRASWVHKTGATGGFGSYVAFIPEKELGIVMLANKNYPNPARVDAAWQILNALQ
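E. coli AmpC (5.3 nM) in 20 mM phosphate pH 7.0 with 0.01% Triton X-100, preincubated 15 min RT with compound; nitrocefin (2 uL of 800 uM stock) hydrolysis followed by 480 nm absorbance every 20 s over 4 min.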
AmpC inh no det: Promiscuous and Specific Inhibitors of AmpC Beta-Lactamase (assay without detergent). AmpC nitrocefin hydrolysis, absorbance 480 nm, no detergent. Potency, µM (titrated, usually from 28.7 µM), without a hit: at the highest dose activity change, negative = inhibition. hit rate 1.8% among 71,000. AID 585, 2007; also: % of control where 0% means no effect
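Enzyme, pH 7.0 phosphate. Compound titrations were pre-incubated with AmpC for 15 min at room temperature before nitrocefin (stock 800 uM) addition; product formation was recorded at 480 nm every 20 s for 4 min.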
LT uptake inh: qHTS Assay for Anthrax Lethal Toxin Internalization; Potency, µM (highest dose often 40 µM), for inactives: at the top dose activity change, negative = inhibition, actives largely listed as inhibitors; Cells, anthrax lethal toxin internalization, FRET ratio (460/530); hit rate 0.67% among 70,000; also: % is scaled to controls: 0 for no effect and ±100 for the full control effect; nearly all actives have a fitted effect of over 50% in size
Starred values were filed as active, the others as inactive; ? = inconclusive; . = not tested or not shown; [ ] = another dose, or the depositor's remark. Unless noted, calls follow the shape of the full dose curve. Potency is read from the fitted curve at half-maximal effect.

SMILES | Prx2 Sm inh | AmpC det inh | AmpC inh no det | LT uptake inh
CO[C@@H]1COC(=O)[C@@H](CCSC)NC(=O)C/C=C\[C@@H](C)COC(=O)[C@H](C)NC(=O)C/C=C\[C@H]1C | . | . | . | -3%[8 µM]
CC(C)[C@@H](CC(=O)N[C@@H]1CCCC[C@H]1C(=O)N[C@H](CC(=O)N[C@@H](CCC(=O)O)CC(=O)O)Cc1ccccc1)NC(=O)C[C@H](CO)NC(=O)[C@@H]1CCCC[C@H]1N | >57 | 4% | 81% | -15%
CCOc1ccc2[nH]c(C)cc(=O)c2c1 | >57 | 14% | 4µM*[single pt active] | -11%
Oc1c(Cl)cc(C(c2cc(Cl)c(O)c(Cl)c2)C(c2cc(Cl)c(O)c(Cl)c2)c2cc(Cl)c(O)c(Cl)c2)cc1Cl | >57 | -3%[5.75 µM] | -26%[5.75 µM] | -8%[8 µM]
CCOC(=O)C1CCN(CCC(=O)Nc2cccc(Cl)c2)CC1 | >57 | 1% | -10% | 10µM*
CCCCCC(=O)c1cc(CC(C(=O)OC)C(=O)OC)cc2cc(OC)c(OC)cc12 | . | . | . | -6%[8 µM]
CN(C)C(=O)Cn1nc(-c2ccccc2)c2ccccc2c1=O | >57 | -3% | 11% | 4%
O=C(O)C[C@H](Cc1ccc2c(c1)OCO2)C(=O)O | >57 | -4%[5.75 µM] | 2%[5.75 µM] | -3%[8 µM]
O=c1[nH]c2ccccc2n1CCCSCCCn1c(=O)[nH]c2ccccc21 | >57 | -3% | 27% | ?
O=C(O)c1cc(=O)[nH]c(=S)[nH]1 | >57 | -2%[5.75 µM] | -2%[5.75 µM] | 4%[8 µM]
CC1CCN(c2c(NCc3ccc(C(=O)NCC4COc5ccccc5O4)cc3)c(=O)c2=O)CC1 (stereo not given) | >57 | 15% | 4µM*[single pt active] | -2%
O=C(Nc1cccc(F)c1)N1CCC2(CC1)CCN(C(=O)c1csnn1)CC2 | >11 | -3% | 29% | 5%
CCC=O | . | 7% | -3% | .
CCOC(=O)SC1=N/C(=C\c2ccc(N(C)C)cc2)C(=O)S1 | >57 | 5µM* | 16µM* | -4%
CN(C)c1ccc(-c2ccc3ncnc(N(C)Cc4ccco4)c3c2)cc1 | >57 | -2% | 38% | 10µM*
c1ccc(Cn2nnnc2C(c2ccccc2)N2CCN(c3nc4ccccc4s3)CC2)cc1 (stereo not given) | >57 | 25% | 2% | -9%
Cc1ccc(N2C(=O)c3ccccc3C2Nc2cccnc2)nc1 (stereo not given) | >57 | 11% | 4µM*[single pt active] | -7%
CC1CCCN(S(=O)(=O)c2ccc(NC(=O)Cn3nnc(-c4ccccc4F)n3)cc2)C1 (stereo not given) | >57 | 15% | 16µM* | -26%
O=c1c(O)c(-c2cc(O)c(O)c(O)c2)oc2cc(O)cc(O)c12 | >57 | -2% | 10µM* | ?
CCOC(=O)C1Cn2c(nc3c(c2=O)C2(CCCC2)Cc2ccccc2-3)S1 (stereo not given) | . | -4% | 71% | ?
CCCS(=O)(=O)N1CCC(C(=O)N2CCN(Cc3ccccc3)CC2)CC1 | >57 | -3% | 28% | -9%
CC1CCN(c2nnc(N3CCC(C)CC3)c3ccccc23)CC1 | >57 | 12% | 3.2µM*[single pt active] | -5%
CCOC(=O)N1CCN(c2c(NCc3ccccc3OC)c(=O)c2=O)CC1 | >57 | 13% | 4µM*[single pt active] | ?
COCCn1cc(C(=O)NCc2cccs2)c2c3ccccc3n(C)c2c1=O | >57 | 9% | 81% | 10%
CN1CCC(=C2c3ccccc3C=Cc3ccccc32)CC1 | >57 | -2% | 71% | 7.9µM*
SMILES | Prx2 Sm inh | AmpC det inh | AmpC inh no det | LT uptake inh
O=C(c1ccc(F)cc1)C(CN1CCOCC1)c1ccccc1 (stereo not given) | . | -4% | 42% | 13µM*
C[C@]1(c2ccccc2)OC(C(=O)O)=CC1=O | >57 | 0% | -9% | 0%
CC(=O)O[C@@H]1CC(C)=C2[C@H]1[C@H](C)CC[C@H]2/C=C(\C)C(=O)O | . | 11% | 1% | -2%
O=C1C(C2=C(O)c3ccccc3C2=O)=Nc2ccccc21 | >57 | 11% | 13µM* | -6%
CCn1ccnc1C(O)c1cccc(OC)c1OC (stereo not given) | >57 | 12% | 4µM*[single pt active] | -9%
COc1ccc2c(c1)c(CC(=O)O)c(C)n2C(=O)c1ccc(Cl)cc1 | >57 | 3% | -1% | ?
O=C1CC(c2ccc(S(=O)(=O)NCc3ccncc3)cc2)CN1 (stereo not given) | >57 | 14% | 4µM*[single pt active] | -3%
CC(=O)NCc1ccc(-c2csc(N)n2)s1 | >57 | 13% | -12% | 10µM*
CS(=O)(=O)Nc1cccc(-c2ccc3ncnc(N4CCOCC4)c3c2)c1 | >57 | -2% | 27% | ?
COc1cccc(-c2csc(N3CCN(C(=O)C4CCCCC4)CC3)n2)c1 | >57 | 8% | 42% | 10µM*
COc1ccc(-c2[nH]ncc2-c2cnn(-c3ccccc3)c2)c(O)c1 | >57 | 9% | -16% | 13µM*
CCn1c(=O)c2cc(C(=O)Nc3cc(C)on3)sc2c2ccccc21 | >57 | 15% | 4µM*[single pt active] | -8%
Cc1cc(N=Cc2c(O)n(-c3ccc4c(c3)OCO4)c(=O)c3ccccc23)ccn1 | >57 | 9% | 111% | 7.9µM*
Cc1nc2cnc(Oc3ccccc3)nc2n(C2CC2)c1=O | >57 | 0% | 31% | -15%
Cc1ccc(CNC(=O)C2CCCN(S(=O)(=O)c3cccnc3)C2)cc1 (stereo not given) | >57 | -3% | 26% | -9%
COc1cccc(C2=NOC(C(=O)N3CCN(C(=O)c4ccco4)CC3)C2)c1 (stereo not given) | >57 | 19% | 2.5µM*[single pt active] | 4%
CC1(C)CCC(NC(=O)[C@H](N)CCC(=O)O)CC1 | >57 | -1% | 7% | 4%
CN(C)S(=O)(=O)c1ccc(Oc2ccccc2)cc1 | >57 | 0% | 3% | .
O=C(CC1Sc2ncnn2C1=O)Nc1ccc(Br)cc1 (stereo not given) | >57 | 11% | 5µM* | ?
C[C@@H]1O[C@@H](O[C@H]2C[C@@H](O)[C@]3(CO)[C@@H]4[C@@H](O)C[C@]5(C)[C@H](C6=CC(=O)OC6)CC[C@@]5(O)[C@H]4CC[C@@]3(O)C2)[C@H](O)[C@H](O)[C@@H]1O | >57 | -4% | -9% | ?
O=C(N/N=C1/C[C@@H](O)[C@@H](O)[C@@H]2[C@@H]3C(=O)N(Cc4ccccc4)C(=O)[C@H]3CC[C@@H]12)OCc1ccccc1 | . | . | . | -6%[8 µM]
CCN1C(=O)[C@H]2[C@H]3[C@H](O)[C@H](O)C/C(=N/O[C@@H]4O[C@@H](COC(C)=O)[C@@H](OC(C)=O)[C@@H](OC(C)=O)[C@H]4OC(C)=O)[C@H]3CC[C@@H]2C1=O | . | . | . | 2%[8 µM]
COc1ccccc1N(C(C)=O)C1SC(=O)N(c2ccccc2)C1=O (stereo not given) | >57 | -2% | 13% | 9%
CCOC(=O)N1CCC(NC(=O)c2cc3c(=O)n(C)c4ccccc4c3n2C)CC1 | >57 | 14% | 158% | ?
COC(=O)C1CCN(C(c2cc(OC)c(OC)c(OC)c2)c2sc3nc(C)nn3c2O)CC1 (stereo not given) | >57 | 9% | 10% | -4%
CN(C)CCCN1c2ccccc2Sc2ccccc21 | >57 | -1%[12.8 µM] | 28%[12.8 µM] | 10µM*
CC(=O)C1=C(C)NC(SCC(=O)c2cc(Cl)ccc2Cl)=C(C#N)C1c1ccco1 (stereo not given) | . | -3% | ? | 10µM*
O=C(O)/C=C\c1ccc[c]([Sb](=[O])([OH])[OH])c1 | >57 | -8%[5.75 µM] | -3%[5.75 µM] | -19%[8 µM]
CN(C)c1oc(-c2ccccc2Cl)nc1S(=O)(=O)c1ccccc1 | >57 | 11% | 4µM*[single pt active] | -22%
